Data as given in PubChem BioAssay (NCI).
This is part of a sample that, as a whole, favours compounds with a hit. Of some 83,000 tested, about 20% had one in any assay.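 Single-concentration screen, 48 h exposure, 96-well plates. Endpoint: percent growth. Below 10 = active.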 Values without a mark were called inactive. Activity calls are given as the source filed them.

The molecules below were run on ACHN renal (assay: NCI-60 one-dose screen, 48 h (100 = growth as untreated, 0 = no growth, -100 = all killed)). Settings: 10 µM unless noted.
Description: Growth inhibition of the ACHN human tumor cell line is measured as a screen for anti-cancer activity. Cells are grown in 96 well plates and exposed to the test compound for 48 hours. Compounds are tested at a single concentration, which is 10^-5 M for most compounds. The reported endpoint is percent growth (GI% or GIPRCNT), where numbers from 0 - 100% represent growth inhibition, and numbers from -100% - 0 represent cell death. For example, a value of 40 represents 60% growth inhibition. A value of 0 means no net growth occurred over the course of the experiment. A value of -40 indicates 40% of cells at the beginning of the experiment died by the end of the experiment. A value of -100 means all cells are dead at the end of the experiment.
NCI-60 Human Tumor Cell Lines Screen was performed using the standard one-dose NCI protocol, which is described in more detail at https://dtp.cancer.gov/discovery_development/nci-60/default.htm.
Compounds with GIPRCNT values below 10 were considered active. Activity score was based on GIPRCNT using the following formula: […]
Score is 0 for GIPRCNT values of 100 or above, 50 for GIPRCNT values of 0, and 100 for GIPRCNT values of -100.

Compound	growth
O=C(Nc1cccc(-n2ccc3c(NC(=O)c4ccccc4)nccc32)c1)Nc1ccc(Cl)c(C(F)(F)F)c1	13.1%
O=C(Nc1ccc(-n2ccc3c(NC(=O)c4ccccc4)nccc32)cc1)c1cccc(C(F)(F)F)c1	33.4%
COc1ccc2c(c1)C(=O)/C(=C/c1cccc(OCC(=O)c3ccccc3)c1)O2	45.1%
Cc1ccc(-c2cn3cc([N+](=O)[O-])ccc3n2)cc1	73.4%
CCCCCCCCCCCC(=O)OCCNC(=O)C[n+]1ccccc1	99.9%
COc1ccc(C(=O)NC(=O)Nc2ccc3c(c2)NC(=O)/C3=C\c2[nH]c(C)c(C(=O)O)c2C)c(F)c1	55.2%
COc1cc(/C=C/C(=O)c2c(C)[n+]([O-])c3ccccc3[n+]2[O-])ccc1O	95.4%
COc1ccc(C(=O)Cn2cnc3c(Nc4cc(C(=O)Nc5ccc(N6CCN(CCO)CC6)cc5)ccc4C)ncnc32)cc1	103%
NC(N)=N/N=C/c1ccc([N+](=O)[O-])cc1	106%
FC(F)(F)c1cn(CCN2CCOCC2)c2ncnc(Cl)c12	64.7%
C=C(C)[C@@H]1C/C=C(\COC(=O)[C@H](OC(C)=O)C(NC(=O)c2ccccc2)c2ccccc2)CC[C@H]2O[C@]2(C)CC/C=C(\C)CC1 (stereo not given in full)	86.8% [5 µM]
CC1(C)N=C(N)N=C(N)N1c1ccc(OCC(=O)Nc2ccccc2)c(Cl)c1	103%
CC(C)(C)NCC(O)COc1c(Br)c(Br)c(Br)c2c1OC(C)(C)C2 (stereo not given)	-60.1% (active)
N#Cc1c(N)nc2c(c1N)C(c1ccc(Cl)cc1)C1=C(CCCC1=O)N2c1sc2c(c1C#N)CCCC2 (stereo not given)	96.8%
COc1ccc(-c2nn(-c3ccc(NC(=O)c4ccc(Cl)c(C(F)(F)F)c4)cc3)cc2-c2ccncc2)cc1Cl	27.3%
CCOC(=O)n1cnc2c(Cl)ncnc21	108%
O=C(Nc1ccc(-n2ccc3c(NC(=O)c4ccccc4)nccc32)cc1)Nc1ccc(Cl)c(Cl)c1	2.67% (active)
CCn1c(SCC(=O)c2ccc(Br)cc2)nnc1-c1cc2c([nH]c3ccccc32)c(-c2cccc(O)c2)n1	60.5%
COCCNC(C(=O)c1ccccc1)c1ccccc1 (stereo not given)	106%
COc1cccc(-c2nc3sccn3c2-c2ccnc(NCCNC(=O)c3ccccc3)n2)c1	65.8%

Compound	growth
COc1cc(NC(C)CCCN2C(=O)c3ccccc3C2=O)c2nc(C)ccc2c1OC (stereo not given)	99.5%
O=C1/C(=C/c2cccc3cnccc23)Cc2cc(F)ccc21	95.7%
CC(=O)c1ccc2c(c1)C1C=CCC1[C@H](c1cc3c(cc1Br)OCO3)N2 (stereo not given in full)	38.6%
CCC(N)(C(=O)O)c1ccc(F)cc1 (stereo not given)	114%
CC[C@H]1[C@@H]2C=C[C@@H]3[C@H]4C/C=C\C(=O)NCCC[C@@H]5NC(=O)/C(=C(O)/C=C/[C@@H]4C[C@@H]3[C@H]2C[C@H]1C)C5=O	-84.1% (active)
COc1cc(NC(C)CCCN2C(=O)c3ccccc3C2=O)c2nccc(C)c2c1OC (stereo not given)	110%
c1ccc(CNCCN(CCNCc2ccccn2)Cc2ccc3ccccc3c2)nc1	-27.9% (active)
C=CCn1c(SCC(=O)Nc2ccc(/C(C)=N\O)cc2)nnc1-c1cc(-c2ccc(OC)cc2)nc2ccccc12	28.9%
Fc1ccc(/C=N/n2c(-c3cc(Cl)cc(Cl)c3Cl)nn(CNc3ccc(Cl)nn3)c2=S)cc1	104%
O=S(=O)(CCN1CCOCC1)Nc1cc(-c2ccc3ncnc(Nc4ccc(F)c(Cl)c4)c3c2)cnc1Cl	9.87% (active)
N#CC(C#N)=C(C#N)c1c[nH]c2ccccc12	73.4%
O=C(N/N=C1\SCC(=O)N1c1ccccc1)c1cc(-c2cc3ccccc3o2)nn1-c1ccccc1	91%
C=C1C(=O)O[C@H]2[C@H]1CC/C(CNC(=O)/C1=C/CC[C@@]3(C)O[C@H]3[C@H]3OC(=O)C(=C)[C@@H]3CC1)=C\CC[C@@]1(C)O[C@@H]21	97.6%
COc1cc2ncnc(Oc3ccc(NC(=O)Nc4ccc(CN5CCOCC5)c(C(F)(F)F)c4)c4ccccc34)c2cc1OC	-3.27% (active)
COc1ccc2c(c1)nnc1c3cccnc3[nH]c21	-10.2% (active)
COc1ccc(-c2nn(-c3ccc(NC(=O)Nc4ccc(Cl)c(C(F)(F)F)c4)cc3)cc2-c2ccncc2)cc1Cl	7.51% (active)
Nc1ncnc2c1c(-c1ccc(Oc3ccccc3)cc1)nn2C[C@H]1SSC[C@@H]1O	33.4%
C=C1C(=O)O[C@H]2[C@H]1CC/C(COC(=O)c1ccc3ccccc3c1)=C\CC[C@@]1(C)O[C@@H]21	-100% (active)
COc1ccc(-c2cc(-c3nnc(SC/C(=N\O)c4ccccc4)n3-c3ccccc3)c3ccccc3n2)cc1	106%
Cc1ccc2nc(-c3ccc(-n4on4-c4ccc(/C=C/c5ccc(-n6on6-c6ccc(-c7nc8ccc(C)cc8s7)cc6)cc5S(=O)(=O)O)c(S(=O)(=O)O)c4)cc3)sc2c1	105%
